These results are taken from ChEMBL document CHEMBL1157539, “Thousands of chemical starting points for antimalarial lead identification” (Nature, 2010).

Assay type in all cases: functional
For test [1], the system named is Plasmodium falciparum. Description: GSK_TCMDC: Inhibition of Plasmodium falciparum 3D7 in whole red blood cells, using parasite LDH activity as an index of growth. Test compounds present at 2uM.
Test [2] concerns Plasmodium falciparum. In words: GSK_TCMDC: Inhibition of Plasmodium falciparum Dd2 in whole red blood cells, using parasite LDH activity as an index of growth. Test compounds present at 2uM.
Another test relates to HepG2. Description: GSK_TCMDC: Percent inhibition of human HepG2 cell line. Test compounds present at 10uM.

Consider `Cc1cccc(/C=C/C(=O)NC2CCC(N3CCC(c4ccccc4C)CC3)CC2)c1` (stereo not drawn), for which the Inhibition (in general, the change of the read-out against control, counted positive when it falls) in the test on Plasmodium falciparum [1] came out at 92%; in the test on Plasmodium falciparum [2], 20%; with HepG2, 67%.

Turning to `O=C(CC1CCCCC1)NCC(NCCCNc1cc(=O)c2ccccc2[nH]1)c1cc(Br)cc(Br)c1` (stereo not drawn), the Inhibition with Plasmodium falciparum [1] came out at 95%; in the test on Plasmodium falciparum [2], 52%; in the test with HepG2, 8%.

For the molecule `Cc1nc(C)c(-c2ccc(C(=O)c3ccc(Cl)cc3)cc2)c(O)c1Cl`, the values for the Inhibition in the test on Plasmodium falciparum [1], in the test with Plasmodium falciparum [2] and in the test with HepG2 were 98%, 95% and 0%, respectively.

As for `NC1=NC(c2ccccc2)(c2ccccc2)C(=O)N1Cc1ccc(-c2cccnc2)cc1.O=CO`, the Inhibition in the test with Plasmodium falciparum [1] was determined as 99%; in the test with Plasmodium falciparum [2] it was 94%; with HepG2, 15%.

Regarding `CCc1cn(CC(=O)N(CCOc2ccc(-c3ccc(C(F)(F)F)cc3)cc2)CCN(CC)CC)c(SCc2ccc(F)cc2)nc1=O`, the Inhibition with Plasmodium falciparum [1] was 95%; in the test on Plasmodium falciparum [2], 29%; in the test on HepG2 it was 46%.

`COc1ccc(CC(Cc2ccc(OC)cc2)NCC(O)c2cccc(Cl)c2)cc1` (stereo not drawn): the Inhibition in the test with Plasmodium falciparum [1] worked out at 100%; in the test on Plasmodium falciparum [2] it was 98%; in the test on HepG2 it was 11%.

`COc1ccc(C2C(C(=O)OC3CCCC3)=C(C)NC3=C2C(=O)CCC3)cc1Br` (stereo not drawn): the figures for the Inhibition in the test on Plasmodium falciparum [1], with Plasmodium falciparum [2] and in the test on HepG2 were 94%, 77% and 0%, respectively.

Consider `Cc1cc(-c2ccc(CN3Cc4ccccc4C3)cc2)ccc1S(=O)(=O)NCCN1CCCC1.O=C(O)C(F)(F)F`, for which the Inhibition with Plasmodium falciparum [1] is listed as 94%; in the test with Plasmodium falciparum [2], 10%; in the test with HepG2, 49%.

In the case of `COc1ccccc1NC(=O)CSc1nc2cccnc2n1-c1ccccc1OC`, the Inhibition with Plasmodium falciparum [1] came to 94%; in the test on Plasmodium falciparum [2], 91%; in the test with HepG2, 0%.

Consider `CC(C)COc1cc(C(=O)Nc2cnc3ccccc3c2)ccc1[N+](=O)[O-]`, for which the figures for the Inhibition with Plasmodium falciparum [1], in the test on Plasmodium falciparum [2] and in the test with HepG2 were 97%, 56% and 19%, respectively.

For the molecule `CCCCc1cc(NCc2ccncc2)nc(Nc2ccc(C)cc2)n1`, the Inhibition is given as 100% in the test with Plasmodium falciparum [1], 59% in the test on Plasmodium falciparum [2] and 7% with HepG2.

For `O=C(CSc1nc(-c2ccccc2Cl)ns1)Nc1cccc(Cl)c1`, the results for the Inhibition with Plasmodium falciparum [1], with Plasmodium falciparum [2] and in the test on HepG2 were 96%, 89% and 0%, respectively.

On to `COc1cc2nc(N3CCC(C(N)=O)CC3)nc(NCc3ccccc3)c2cc1OC`, for which the Inhibition with Plasmodium falciparum [1] is recorded as 100%; with Plasmodium falciparum [2], 23%; in the test on HepG2, 23%.

`CC(=O)Nc1ccc(C(=O)Nc2cccc(-c3ccc(-c4nc5cccc(C)c5[nH]4)cc3)c2)cn1`: the Inhibition came to 100% in the test with Plasmodium falciparum [1], 94% with Plasmodium falciparum [2] and 25% in the test on HepG2.

Turning to `O=C(CCNc1ccnc(NCC2CCCCC2)n1)Nc1ccccc1.O=C(O)C(F)(F)F`, the Inhibition stood at 95% in the test with Plasmodium falciparum [1], 48% in the test on Plasmodium falciparum [2] and 55% in the test on HepG2.

With `Cc1ccc2c(=O)c3cc(C)ccc3[nH]c2c1`, the Inhibition with Plasmodium falciparum [1] was determined as 96%; in the test on Plasmodium falciparum [2], 94%; in the test on HepG2, 10%.

Regarding `COc1cccc(CNC(=O)c2cccc(-c3ccc(CN4CCC(N5CCCC5)CC4)cc3)n2)c1.O=C(O)C(F)(F)F`, the Inhibition in the test with Plasmodium falciparum [1] stood at 100%; in the test with Plasmodium falciparum [2], 76%; with HepG2, 16%.

As for `CN(C(=O)/C=C/c1ccccc1F)C1CCN(CCCCCNC(=O)/C=C/c2ccc(Cl)c(Cl)c2)CC1`, the Inhibition amounted to 89% in the test with Plasmodium falciparum [1], 59% in the test with Plasmodium falciparum [2] and 73% in the test on HepG2.

Take `COc1ccc2nccc([C@H](O)CN3CCC(NCc4ccc5c(c4C)OCCO5)CC3)c2n1.Cl`: the Inhibition with Plasmodium falciparum [1] was found to be 94%; in the test with Plasmodium falciparum [2], 6%; in the test on HepG2, 26%.

Turning to `Fc1cccc(COc2ccc(-n3ccc4c(NCCCn5ccnc5)ncnc43)cc2Cl)n1`, the Inhibition in the test on Plasmodium falciparum [1] is on record as 87%; in the test on Plasmodium falciparum [2], 29%; in the test on HepG2, 14%.

Take `Cc1cc(-c2nc3cncc(-c4cccc(CN5CCCC5Cc5cccnc5)c4)c3n2C)nn1C.O=C(O)C(F)(F)F` (stereo not drawn): the Inhibition in the test with Plasmodium falciparum [1] amounted to 83%; with Plasmodium falciparum [2], 73%; in the test on HepG2, 0%.

As for `O=C(Nc1ccc(F)c(F)c1)c1ccc(CN2CCCN(Cc3cccc(O)c3)CC2)cc1.O=C(O)C(F)(F)F`, the values for the Inhibition with Plasmodium falciparum [1], in the test with Plasmodium falciparum [2] and with HepG2 were 92%, 57% and 43%, respectively.

Turning to `CC(CCNc1c2ccccc2nc2ccccc12)N1CCN(C)CC1.Cl` (stereo not drawn), the values for the Inhibition with Plasmodium falciparum [1], in the test with Plasmodium falciparum [2] and in the test on HepG2 were 100%, 0% and 25%, respectively.

Consider `Br.Fc1ccc(C2N=C(SCCSC3=NC(c4ccc(F)cc4)C(c4ccc(F)cc4)N3)NC2c2ccc(F)cc2)cc1` (stereo not drawn), for which the Inhibition in the test with Plasmodium falciparum [1] was determined as 99%; with Plasmodium falciparum [2], 69%; in the test on HepG2 it was 18%.

Consider `O=C(NCC1CCN(CC2CCCCC2)C1)c1cc(-c2cccc(C(F)(F)F)c2)cs1.O=C(O)C(F)(F)F` (stereo not drawn), for which the figures for the Inhibition in the test on Plasmodium falciparum [1], with Plasmodium falciparum [2] and in the test with HepG2 were 96%, 21% and 47%, respectively.

As to `Cc1[nH]c(C)c(-c2ccc(-c3cc(C(F)(F)F)cc(C(F)(F)F)c3)nc2)c(=O)c1Br`, the Inhibition came to 98% with Plasmodium falciparum [1], 96% with Plasmodium falciparum [2] and 18% in the test on HepG2.

As for `Cc1cccc2nc(-c3cccc(-c4ccc(NC(=O)c5cccnc5)cc4)c3)[nH]c12`, the Inhibition stood at 100% in the test on Plasmodium falciparum [1], 45% in the test on Plasmodium falciparum [2] and 64% in the test on HepG2.

For `Cc1ccc(Cn2nc(Cl)c(N3CCNCC3)cc2=O)cc1NC(=O)Nc1ccc(-c2ccccc2)cc1.O=C(O)C(F)(F)F`, the Inhibition in the test on Plasmodium falciparum [1] is on record as 98%; in the test with Plasmodium falciparum [2], 97%; in the test on HepG2 it was 100%.

For the molecule `FC(F)(F)c1ccc2[nH]c(-c3ccc(-c4ccc(CNCc5cnn(-c6ccccc6)n5)cc4)cc3)nc2c1.O=C(O)C(F)(F)F`, the Inhibition in the test with Plasmodium falciparum [1] turned out to be 100%; in the test with Plasmodium falciparum [2], 76%; in the test with HepG2 it was 35%.

With `CCCN1CCN(CCCCNc2c3ccccc3nc3ccccc23)CC1.Cl`, the values for the Inhibition in the test on Plasmodium falciparum [1], in the test on Plasmodium falciparum [2] and in the test on HepG2 were 100%, 0% and 34%, respectively.

As for `N#Cc1ccc(N[C@@H](CC2CCCCC2)C(=O)Nc2ccc(-c3ccccc3)cc2)c2ccccc12.O=C(O)C(F)(F)F`, the Inhibition in the test with Plasmodium falciparum [1] was determined as 100%; with Plasmodium falciparum [2], 99%; with HepG2, 34%.
